Source: PubChem (several laboratories)
HSP90 refold inh – HSP90 inhibitors, primary screen, cell lysate, luminescence. Rabbit reticulocyte lysate, luciferase refolding luminescence, 3 h. inhibition, % at 5.6 µM. 290,000 compounds, 0.91% hits. AID 1789, 2009;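 active = inhibition above the screen-wide mean plus 3 SD, computed separately per campaign, cut at about 16% in these data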;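 note: 0% = DMSO wells and 100% = 60 µM geldanamycin wells; inhibitors lower the luminescence because luciferase stays unfolded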
SENP6 block – SENP6 protease inhibitors, primary screen, biochemical, luminescence, uHTS; Sentrin-specific protease 6 (Homo sapiens), Q9GZR1; Recombinant SENP6 catalytic domain, aminoluciferin luminescence; inhibition, % at 10 µM; 330,000 compounds, 1.8% hits;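 active = inhibition above about 50% at the single tested dose, limit read from the data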;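 note: plate controls were DMSO wells with enzyme for no effect and DMSO wells lacking enzyme for full effect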
SENP8 block-1 – human SENP8 protease inhibitors, primary screen, biochemical, fluorescence, Nedd8 protein substrate, uHTS. inhibition, % at 20 µM. recombinant SENP8. AID 602440, 2012. 360,000 compounds, 0.64% hits; in the data active = inhibition mostly above about 40%, no sharp cut-off; inactive = mostly below about 27%
Target sequence (Q96LD8 whole entry, looked up): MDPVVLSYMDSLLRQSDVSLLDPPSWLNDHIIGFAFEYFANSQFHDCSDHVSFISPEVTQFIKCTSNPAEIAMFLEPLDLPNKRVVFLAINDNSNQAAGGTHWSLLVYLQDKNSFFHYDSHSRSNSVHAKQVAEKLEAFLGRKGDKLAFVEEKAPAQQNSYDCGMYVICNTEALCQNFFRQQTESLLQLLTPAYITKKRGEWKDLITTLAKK
SENP8 block-2 – SENP8 protease inhibitors, primary screen, biochemical, luminescence; purified SENP8, Z-RLRGG-aminoluciferin cleavage; Sentrin-specific protease 8 (Homo sapiens), Q96LD8; AID 2540, 2010; 330,000 compounds, 1.2% hits; inhibition, % at 10 µM; in the data active = inhibition above about 50%
SENP7 inh – SENP7 protease inhibitors, primary screen, biochemical, luminescence, uHTS. Sentrin-specific protease 7 (Homo sapiens), Q9BQF6. 330,000 compounds, 1.5% hits. recombinant SENP7, Z-RLRGG-aminoluciferin luminescence, 40 min. inhibition, % at 5 µM;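 active = inhibition above about 50% at the single test dose, limit read from the data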;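 note: plate controls were DMSO with enzyme for no effect and no enzyme buffer wells for full effect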
Target sequence (Q9BQF6 706-1050 limits assumed): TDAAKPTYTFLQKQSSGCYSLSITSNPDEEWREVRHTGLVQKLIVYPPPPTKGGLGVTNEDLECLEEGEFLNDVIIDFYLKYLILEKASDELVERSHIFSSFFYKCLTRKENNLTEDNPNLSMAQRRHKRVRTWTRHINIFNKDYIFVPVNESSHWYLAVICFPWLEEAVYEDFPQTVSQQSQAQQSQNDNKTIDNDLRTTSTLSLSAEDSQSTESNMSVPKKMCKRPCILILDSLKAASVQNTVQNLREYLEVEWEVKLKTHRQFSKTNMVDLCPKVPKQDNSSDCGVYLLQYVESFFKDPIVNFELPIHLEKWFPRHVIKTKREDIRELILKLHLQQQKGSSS
LGR2 inh – inhibitors of bursicon-induced LGR2 CRE-luciferase signal, primary screen, cell-based, HEK293, CRE-luciferase reporter, bursicon stimulation. Drosophila bursicon receptor LGR2 (rickets). inhibition, % at 9.99 µM. 380,000 compounds, 0.35% hits. bursicon-stimulated, 4 h;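 active = drop in luminescence signal, shown as inhibition above about 50% in the replicate tests, limit read from the data, passing the limit was not always enough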;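 note: agonist challenge used bursicon conditioned medium at about half maximal strength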
SENP8 confirm – SENP8 protease inhibitors, retest, confirmation, biochemical, luminescence, single concentration; shares compounds with SENP7 inh; inhibition, % at 12.5 µM; AID 488912, 2010; Recombinant SENP8, Z-RLRGG-aminoluciferin luminescence, 60 min; 6,200 compounds, 40% hits;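 active = mean inhibition across replicates above about 50%, limit read from the data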
SENP6 confirm – SENP6 protease inhibitors, confirmation, biochemical, luminescence, single concentration; recombinant SENP6, Z-RLRGG-aminoluciferin luminescence; shares compounds with SENP7 inh; inhibition, % at 12.5 µM; 6,200 compounds, 58% hits
SENP7 confirm – SENP7 protease inhibitors, retest, confirmation, biochemical, luminescence, single concentration; recombinant SENP7, Z-RLRGG-aminoluciferin luminescence, 40 min; inhibition, % at 12.5 µM; 6,200 compounds, 69% hits; shares compounds with SENP7 inh
Casp3 SENP sel – caspase-3 protease inhibitors, confirmation, selectivity assay for SENP inhibitor project, biochemical, single concentration. inhibition, % at 12.5 µM. shares compounds with SENP7 inh. 6,200 compounds, 60% hits. purified caspase-3, Z-DEVD-aminoluciferin luminescence, 60 min;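 active = mean inhibition above about 50%, limit read from the data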;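 note: plate controls were enzyme with DMSO for no effect and wells without caspase-3 for full effect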
Luc interf – counter-screen for SENP inhibitors: luminescence interference. shares compounds with SENP7 inh. Pre-incubated SENP8/Z-RLRGG-aminoluciferin, luciferase luminescence interference. inhibition, % at 12.5 µM. 6,200 compounds, 39% hits. AID 488919;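 active = mean inhibition above about 50% when retested at one dose, limit read from the data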;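 note: plate controls were DMSO wells with completed reaction for no effect and substrate without enzyme for full effect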
* marks the source's active call; other numbers are inactive results. Shown are actives, neighbours in structure and some others; about 2.3% of the full set was active somewhere.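 Rule for the calls, unless noted: active = mean inhibition above about 50% in the one-dose retest (limit read from the data); inactive = the rest.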

Cc1nc2sc(-c3ccccc3)cc2c(=O)n1-n1cccc1 was read as HSP90 refold inh -1, SENP6 block 62*, SENP8 block-1 -12, SENP8 block-2 34, SENP7 inh 43, SENP8 confirm 7, SENP6 confirm 17, SENP7 confirm 43, Casp3 SENP sel 32 and Luc interf 2.
Screening O=C(CSc1nc2ccccc2o1)c1ccccc1 returned HSP90 refold inh -3, SENP6 block 67*, SENP8 block-1 12, SENP8 block-2 46, SENP7 inh 71*, SENP8 confirm 68*, SENP6 confirm 69*, SENP7 confirm 85*, Casp3 SENP sel 61* and Luc interf 62*.
Screening O=C(O)c1cccc(N/N=C/c2cc(Br)cc(Br)c2O)c1 returned HSP90 refold inh 12, SENP6 block 77*, SENP8 block-1 -3, SENP8 block-2 74*, SENP7 inh 2, LGR2 inh -89, SENP8 confirm 39, SENP6 confirm 90*, SENP7 confirm 95*, Casp3 SENP sel 5 and Luc interf 77*.
Screening Cc1cc(C)cc(NC(=O)Nc2ccc(N3CCCCC3)cc2)c1 returned HSP90 refold inh -3, SENP6 block 81*, SENP8 block-1 24, SENP8 block-2 80*, SENP7 inh 82*, LGR2 inh -51, SENP8 confirm 16, SENP6 confirm 20, SENP7 confirm 42, Casp3 SENP sel 33 and Luc interf 20.
`CO[C@H]1CN(C)C(=O)c2cc(NC(C)=O)ccc2OC[C@H](C)N(Cc2nccs2)C[C@@H]1C` gave LGR2 inh 6.
CCN(CC)C(=O)COc1ccc(-c2ccccc2)cc1 was read as HSP90 refold inh 0, SENP6 block 70*, SENP8 block-1 22, SENP8 block-2 46, SENP7 inh 60*, SENP8 confirm 55*, SENP6 confirm 55*, SENP7 confirm 82*, Casp3 SENP sel 73* and Luc interf 66*.
Screening COc1cc(C=O)ccc1OCc1ccccc1Br returned HSP90 refold inh -4, SENP6 block 75*, SENP8 block-1 15, SENP8 block-2 70*, SENP7 inh 66*, LGR2 inh -77, SENP8 confirm -8, SENP6 confirm 68*, SENP7 confirm 89*, Casp3 SENP sel 69* and Luc interf 73*.
`C[C@H](O)C#Cc1cnc2c(c1)C(=O)N([C@@H](C)CO)C[C@@H](C)[C@H](CN(C)C(=O)c1ccccc1F)O2` gave LGR2 inh 9.
Screening CCc1ccc(NC(=O)Nc2cccc(OC)c2)cc1 returned HSP90 refold inh 1, SENP6 block 2, SENP8 block-1 10, SENP8 block-2 53*, SENP7 inh 56*, LGR2 inh -119, SENP8 confirm 21, SENP6 confirm 51*, SENP7 confirm 82*, Casp3 SENP sel 48 and Luc interf 59*.
Cc1ccc(S(=O)(=O)Nc2ccc3c(c2)CC(=O)N([C@H](C)CO)C[C@H](C)[C@H](CN(C)S(=O)(=O)c2cccs2)O3)cc1 was read as LGR2 inh -6.
`Cc1ccc(C(=O)CSc2ccccn2)cc1` gave HSP90 refold inh 1, SENP6 block 69*, SENP8 block-1 15, SENP8 block-2 51*, SENP7 inh 51*, SENP8 confirm 5, SENP6 confirm 35, SENP7 confirm -11, Casp3 SENP sel 76* and Luc interf 68*.
`O=C(Nc1ccc(Br)cc1)c1ccc2c(c1)OCO2` gave HSP90 refold inh 1, SENP6 block 34, SENP8 block-1 -1, SENP8 block-2 6, SENP7 inh 52*, LGR2 inh -4, SENP8 confirm 12, SENP6 confirm 19, SENP7 confirm 70*, Casp3 SENP sel 47 and Luc interf 2.
`CC[N+]1(C)CCC(=C2c3ccccc3CC(=O)c3sccc32)CC1` (stereo not drawn) gave HSP90 refold inh -1, SENP6 block -1, SENP8 block-1 20, SENP8 block-2 -2 and SENP7 inh 3.
`COC(=O)c1ccc(N=NNc2cccc(Br)c2)cc1` gave HSP90 refold inh 10, SENP8 block-1 8 and LGR2 inh -83.
`N#Cc1c(/N=C/c2cccs2)sc2c1CCCCC2` gave HSP90 refold inh 7, SENP6 block 76*, SENP8 block-1 28, SENP8 block-2 92*, SENP7 inh 97*, SENP8 confirm 91*, SENP6 confirm 94*, SENP7 confirm 96*, Casp3 SENP sel 87* and Luc interf 48.
For CCCNC(=O)CSc1nnc(-c2ccccc2Br)n1-c1cccc(C(F)(F)F)c1 the results were HSP90 refold inh 3, SENP6 block -3, SENP8 block-1 10, SENP8 block-2 -4, SENP7 inh 54*, LGR2 inh 9, SENP8 confirm -2, SENP6 confirm 0, SENP7 confirm -4, Casp3 SENP sel 0 and Luc interf 0.
CSc1ccc(/C=N/NC(=O)c2cccc(O)c2)cc1 was read as HSP90 refold inh 6, SENP6 block 91*, SENP8 block-1 -257, SENP8 block-2 75*, SENP7 inh 90*, LGR2 inh 28, SENP8 confirm 7, SENP6 confirm 81*, SENP7 confirm 96*, Casp3 SENP sel 86* and Luc interf 83*.
